Assay results published in PubChem BioAssay AID504329 (Southern Research Specialized Biocontainment Screening …, 2011).
Hit rate of the full screen: of about 340,000 compounds, about 1,000 (0.29%) were called active. Only a sample is shown. Potency and affinity values are given separately. Unmarked numbers belong to inactive results. Rule as the data show it: inconclusive = inhibition above about 27% without an active follow-up result; inactive = below that.

Assay: NS1A inhibition, H1N1 influenza, cell based functional assay (AID 504329)
Conditions: percent inhibition, at 12.5 µM, hits give high values

SMILES | inhibition
CCS(=O)(=O)N1CCN(S(=O)(=O)c2ccc(S(=O)(=O)NC3CC3)cc2)CC1 | 7.16%
Cc1ccc(NC(=O)COc2ccc(C(=O)c3ccccc3)cc2)c(O)c1 | 8.15%
CCNC(=S)N1CCN(c2ccccc2OCC)CC1 | 0.76%
Cc1ccc(CN2CCNC(=O)C2CC(=O)NCCCn2ncc3ccccc32)o1 (stereo not drawn) | -1.25%
CCO[C@H]1OC(C(=O)N2CCN(Cc3ccc4c(c3)OCO4)CC2)=C[C@@H](C2CCCCC2)[C@@H]1CCCO | 8.35%
CC(C)N(Cc1nc(-c2ccc(Cl)cc2)no1)Cc1nccn1C | -7.64%
CCOC(=S)SCc1cn2cccc(C)c2n1 | 4.77%
CNc1ccc(Oc2nc([N+](=O)[O-])nn2C)cc1 | -2.73%
Fc1ccc(/C=N/n2cnn(Cc3ccccc3Cl)c2=S)cc1 | -7.06%
O=C(CCCc1ccccc1)Nc1nncs1 | 0.92%
O=S(=O)(NCC1COc2ccccc2O1)c1ccc2ccccc2c1 (stereo not drawn) | 1.74%
Cn1c(/C(C#N)=C(\O)c2cccc(F)c2)nc2ccccc21 | 0.62%
Cc1nc2sccn2c(=O)c1S(=O)(=O)N1CCN(c2cccc(C(F)(F)F)c2)CC1 | 3.59%
CCN1CCCC1CNC(=O)c1ccc2c(c1)NC(=O)/C(=C\c1ccc(C)cc1)S2 (stereo not drawn) | 21.9%
COc1ccc(/C=C2/Sc3ccc(C(=O)NCCCN4CCOCC4)cc3NC2=O)cc1OC | 9.94%
O=C(NCC1CCCN1S(=O)(=O)c1cccs1)c1ccccc1F (stereo not drawn) | -4.78%
CC(=O)Nc1ccc(S(=O)(=O)N2CCN(c3ccc(C)c(Cl)c3)CC2)cc1 | -15.9%
O=[N+]([O-])c1nn(-c2ccc3c(c2)OCCO3)n(O)c1=NC1CCCC1 | 15.3%
O=[N+]([O-])c1nn(-c2ccccc2)[n+]([O-])c1N1CCN(c2ccccc2)CC1 | 0.82%
O=[N+]([O-])c1nn(-c2ccc3c(c2)OCCO3)n(O)c1=NC1CCCCC1 | 9.84%
CN=c1c([N+](=O)[O-])nn(-c2ccc3c(c2)OCCO3)n1O | 2.75%
C/C=C(\C)CN1CCN(c2ccccc2)CC1 | -6.09%
COc1cccc2c(Cl)c(CC=C(Cl)Cl)c(C)nc12 | 8.95%
O=[N+]([O-])c1ccc(-[n+]2c(-c3ccccc3)cc(-c3ccccc3)cc2-c2ccccc2)cc1 | 0.94%

SMILES | inhibition
CC(C)n1c2ccccc2c2cc([N+](=O)[O-])ccc21 | 3.2%
CCN(CC)CC(O)Cn1c(C)c(-c2ccccc2)c2cc([N+](=O)[O-])ccc21 (stereo not drawn) | 27.4%
O=[N+]([O-])c1ccc2c(c1)c(-c1ccccc1)nc1nncn12 | -1.91%
COc1ccc(S(=O)(=O)Nc2ccc3c(c2)C(=O)N([C@H](C)CO)C[C@H](C)[C@@H](CN(C)C(=O)Nc2ccccc2)O3)cc1 | 6.6%
COc1ccc(Nc2nc3c([nH]2)c(=O)[nH]c(=O)n3C)cc1 | -6.85%
O=C(CN1C(=O)NC2(CCOc3ccccc32)C1=O)NCCc1ccc(F)cc1 (stereo not drawn) | -8.82%
N#CCCN1CCN(C2=NC(=O)/C(=C\c3cccs3)S2)CC1 | 8.67%
CCOC(=O)c1ccccc1NC(=O)/C=C/c1cc(OC)c(OC)c(OC)c1 | -4.73%
COc1cccc([C@@H]2CC=C(C(=O)O)[C@H](c3ccc(Br)cc3)N2S(=O)(=O)c2ccc(C)cc2)c1 | -4.53%
CN(N=Nc1ccc([N+](=O)[O-])cc1)c1ccccc1 | 8.69%
CCCCN(C)c1ccc([N+](=O)[O-])cc1 | 11.8%
Cc1ccc(CSC2=NCCN2C(=O)c2ccc([N+](=O)[O-])cc2)cc1 | 5.18%
COc1ccc([C@@H]2CC=C(C(=O)O)[C@H](c3ccccc3)N2S(=O)(=O)c2ccccc2C)cc1 | -3.46%
COc1ccc(/C=N/S(=O)(=O)c2cccs2)cc1 | 4.61%
COc1ccc(-c2nsc3c(SCc4ccccc4)ncnc23)cc1 | -10.6%
O=c1cc2oc3cc(O)c(O)cc3c(-c3ccccc3O)c-2cc1O | 4.83%
COc1c(O)cc2oc(-c3ccc(O)c(O)c3)cc(=O)c2c1O | 2.55%
COc1ccc(OC)c(-c2oc3ccccc3c(=O)c2O)c1 | -8.28%
Cc1ccccc1-c1cc(=O)c2c(O)cccc2o1 | -13.3%
O=c1cc2oc3cc(O)c(O)cc3c(-c3ccccc3[N+](=O)[O-])c-2cc1O | 20.1%
Cc1cc2oc(=O)cc(-c3cc4ccccc4o3)c2cc1O | -6.82%
COc1cc(-c2cc(=O)c3ccccc3o2)ccc1O | -19%
COc1ccc2c(=O)cc(-c3ccccc3F)oc2c1 | -4.71%
CCCC(OC(=O)CC1Sc2ccccc2NC1=O)C(=O)NCc1ccco1 (stereo not drawn) | 4.36%

SMILES | inhibition
N#Cc1cc(-c2ccccc2)oc1NC(=O)c1ccccc1 | 0.56%
COc1ccc(N2CCN(C(=O)c3ccc(S(=O)(=O)NCc4ccco4)cc3)CC2)cc1 | 6.25%
COc1cccc(N=Nc2ccc3cccnc3c2O)c1 | 6.02%
COc1ccc(N=Nc2ccc3ccccc3c2)c(O)c1 | 25.1%
Cc1ccc(C(=O)NNC(=O)c2ccc3ccccc3c2O)cc1 | -5%
Cc1ccc(N=Nc2[nH]c3ccccc3c2O)cc1 | -4.85%
CCOn1c(=O)c(-c2ccc(F)cc2)[n+]([O-])c2ccccc21 | -9.53%
O=C(COc1ccc(Cl)cc1)NCc1nnc(SCC(=O)Nc2ccc(F)cc2F)o1 | 12.3%
O=C1N2CCSC2=NC1(Nc1nccs1)C(F)(F)F (stereo not drawn) | -5.52%
COC(=O)c1ccccc1S(=O)(=O)N(CCCN1CCOCC1)Cc1cccs1 | 18.3%
COc1cccc(C2C(C#N)=C(N)N(N(C)C)C3=C2C(=O)CCC3)c1 (stereo not drawn) | -18.6%
Cc1ccc(NCc2nc3ccccc3n2C)cc1 | 3.76%
Cn1c(CNc2ccccc2)nc2ccccc21 | -15.8%
O=C(Cn1cnc([N+](=O)[O-])n1)N/N=C/c1cccc(Cl)c1 | -19.4%
O=C(Cn1cnc([N+](=O)[O-])n1)N/N=C/c1ccc2ccccc2c1 | -2.51%
O=C(Cn1cnc([N+](=O)[O-])n1)N/N=C/c1cccc2ccccc12 | 5.61%
Cc1ccccc1/C=N/NC(=O)Cn1cnc([N+](=O)[O-])n1 | 0.54%
O=C(CCCn1cnc([N+](=O)[O-])n1)Nc1cc(Cl)ccc1O | -2.62%
Cc1cc([N+](=O)[O-])nn1Cc1ccc(C(=O)N/N=C/c2ccc(O)cc2O)cc1 | 2.59%
COc1ccccc1/C=N/NC(=O)Cn1cnc([N+](=O)[O-])n1 | 2.27%
Cc1cc([N+](=O)[O-])nn1CC(=O)N/N=C/c1ccccc1O | 13.7%
CCN(CC)S(=O)(=O)c1ccc(Cl)c(NC(=O)COc2ccc3c(C)cc(=O)oc3c2)c1 | 15.6%
CC(=O)c1cccc(NC(=O)CSc2ccc(-c3sc(C)nc3C)nn2)c1 | -5.12%
Cc1ccccc1NC(=O)/C(C#N)=C/c1ccc[nH]1 | -10.5%

SMILES | inhibition
COC(=O)c1ccc(N2CCN(C)CC2)c(NC(=O)COc2ccccc2)c1 | 4.25%
COc1ccc(-c2noc(Cn3cc(S(=O)(=O)N4CCCC4)ccc3=O)n2)cc1 | -10.2%
Cc1ccc(/C=N/n2c(-c3ccc(Cl)cc3)n[nH]c2=S)o1 | 2.1%
Cc1cc(OCC(=O)N2CCC(C(=O)O)CC2)c2c3c(c(=O)oc2c1)CCC3 | -2.02%
O=C(c1c(F)cccc1F)N1CCN(c2cccc(C(F)(F)F)c2)CC1 | -9.64%
Nc1nc(-c2ccccc2)c(N=Nc2cccnc2)s1 | 18%
Nc1nc(-c2ccccc2)c(N=Nc2ccc(Cl)cc2)s1 | 11.4%
Nc1ccc(N=Nc2ccccc2Cl)c(N)n1 | 26.8%
Nc1nc(-c2ccccc2)c(-c2ccccc2)s1 | 4.73%
C=C(C)COc1ccc(-c2[nH]ncc2-c2ccc(OC)cc2)c(O)c1 | 9.07%
CC(=O)c1sc(NC(=O)C2CCCN2S(=O)(=O)c2ccccc2F)nc1C (stereo not drawn) | -3.2%
COc1cc(C)ccc1OCCCOc1c(Cl)cccc1Cl | -6.86%
CN(C)/N=C/C=C1\CC/C(=C\c2ccc(Br)cc2)C1=O | 5.12%
CC(C)c1ccc(/C=C2\CC/C(=C\C=N\N(C)C)C2=O)cc1 | 2.58%
O=C(Nc1sc2c(c1C(=O)N1CCOCC1)CCCCC2)c1cccnc1 | 1.63%
COc1cccc(/C=N/NC(=O)Cn2ccnc2C)c1 | -3.78%
Cc1nccn1CC(=O)N/N=C/c1cccc(O)c1 | -4.69%
Cc1nccn1CC(=O)N/N=C/c1c[nH]c2ccccc12 | -1.01%
Cc1nccn1CC(=O)N/N=C/c1cccs1 | -26.6%
COc1ccc(/C=N/N=C2/NC(=O)C(c3ccccc3)(c3ccccc3)S2)cc1 | 9.74%
Cc1cccc(OCc2nnc(SCC(=O)Nc3cccc(C(=O)N4CCOCC4)c3)n2C)c1 | -2.72%
